The text below walks through data of PubChem BioAssay.

Each structure is given as a SMILES string.

For the test, the target named is Follistatin-related protein 3 (Homo sapiens) (UniProt O95633). Put plainly: FSTL3 binders on small-molecule microarrays, primary screen, biochemical, small-molecule microarray, 635 nm fluorescence (AID 1105).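 Further: score merges emission near 667 nm and signal to noise per printed spot across three slides.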 The note with it: FSTL3 binding, higher = more signal.
Chain of Follistatin-related protein 3 (Homo sapiens) (O95633 whole entry, looked up): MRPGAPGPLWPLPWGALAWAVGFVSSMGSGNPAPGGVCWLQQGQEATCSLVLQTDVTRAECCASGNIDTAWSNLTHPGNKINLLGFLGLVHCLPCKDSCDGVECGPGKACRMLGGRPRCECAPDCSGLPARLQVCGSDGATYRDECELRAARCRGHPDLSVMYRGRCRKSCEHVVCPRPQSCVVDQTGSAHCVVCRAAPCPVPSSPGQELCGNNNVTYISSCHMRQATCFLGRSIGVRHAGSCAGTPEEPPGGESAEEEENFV
Consider `CO[C@H]1COC(=O)CC=C[C@H](C)[C@@H](OC)COC(=O)[C@@H](C)NC(=O)CC=C[C@@H]1C`, for which the composite z-score was determined as 1.44.

Regarding `CCOC(=O)[C@H](Cc1ccccc1)NC(=O)OC1CC(CCC2CC(CC)=NO2)OC2(CCCC(COC(=O)NCCC(C)C)O2)C1` (some centres undefined), the composite z-score is -0.127.

As to `CC(C)CON=C1C[C@@H](O)[C@@H](O)[C@@H]2[C@@H]3C(=O)N(c4ccc(F)cc4F)C(=O)[C@@H]3CC[C@H]12`, the composite z-score came to 0.986.

On to `CC(C)(C)N1C(=O)[C@H]2[C@H]3[C@H](O)[C@H](O)CC(=NO[C@@H]4O[C@H](CO)[C@@H](O)[C@H](O)[C@H]4O)[C@H]3CC[C@H]2C1=O`, for which the composite z-score came out at 0.487. In the case of `COC(=O)C=CCCc1coc(C=CCNC(=O)OC)n1` it was 1.07. In the case of `Cc1ccc(S(=O)(=O)OC[C@H]2CN3[C@H](c4ccc(Br)cc4)[C@@H](C)CC[C@H]3C(=O)O2)cc1` it was -0.0668. Consider `CO[C@@H]1COC(=O)[C@@H](C)NC(=O)CC=C[C@@H](C)[C@H](NS(=O)(=O)c2ccc(C)cc2)COC(=O)[C@H](C)NC(=O)CC=C[C@H]1C`, for which the composite z-score was 0.661. `COC(=O)[C@H](C)NC(=O)CCC1CC(OC(=O)NCc2ccc3c(c2)OCO3)CC2(CCCC(COC(=O)NCC3CCCCC3)O2)O1` (some centres undefined) returned a composite z-score of 1.07. In the case of `C#CCCCON=C1C[C@@H](O)[C@@H](O)[C@@H]2[C@@H]3C(=O)N(C(C)(C)C)C(=O)[C@@H]3CC[C@H]12` it was -0.866. The figure for `CCOC(=O)NN=C1C[C@@H](O)[C@@H](O)[C@@H]2[C@@H]3C(=O)N(C(C)(C)C)C(=O)[C@@H]3CC[C@H]12` is 0.635. Regarding `C[C@H]1COC(=O)[C@@H]2CCCN2C(=O)[C@@H](C)COC(=O)[C@H](Cc2ccccc2)NC1=O`, the composite z-score is 0.511.

In the case of `CCOC(=O)NN=C1C[C@@H](O)[C@@H](O)[C@@H]2[C@@H]3C(=O)N(c4cccc(Oc5ccccc5)c4)C(=O)[C@@H]3CC[C@H]12`, the composite z-score worked out at 0.455. `CCOC(=O)C1=NO[C@@]2(C=C(Br)C3(OCCCO3)[C@H]3O[C@H]32)C1` displayed a composite z-score of 0.842. In the case of `CO[C@@H]1COC(=O)[C@H](CCSC)NC(=O)CC=C[C@@H](C)COC(=O)CCC[C@H]1C` it was 1.03; in that of `CCOC(=O)[C@H](Cc1ccccc1)NC(=O)CCC1CC(OC(=O)NCc2cccc3ccccc23)CC2(CCCC(COC(=O)NCCC(C)C)O2)O1` (some centres undefined), 0.133. In the case of `CC[C@@H](c1ccccc1)n1c(=O)n2n(c1=O)[C@H]1[C@H](O)[C@@H]3O[C@@H]3C(=O)[C@H]1CC2` it was 0.32; in that of `CCc1cc2c(nc1CC)CCN(CCC(C)=NO[C@H](C)c1cn([C@H](CO)Cc3ccccc3)nn1)C2`, 0.11. In the case of `CCOC(=O)[C@H](CC(C)C)NC(=O)CCC1CC(OC(=O)NCc2ccc3c(c2)OCO3)CC2(CCCC(COC(=O)NCC(c3ccccc3)c3ccccc3)O2)O1` (some centres undefined) it was 0.503; in that of `CCOC(=O)CCN1C(=O)[C@H]2[C@H]3[C@H](O)[C@H](O)CC(=NOCC(C)C)[C@H]3CC[C@H]2C1=O`, -0.276; in that of `O=C1[C@H]2[C@H]3[C@H](O)[C@H](O)CC(=NOCc4ccccc4)[C@@H]3CC[C@H]2C(=O)N1C[C@@H]1CCCO1`, -0.304. As for `CCOC(=O)[C@H](CC(C)C)NC(=O)CCC1CC(OC(=O)NCc2cccc3ccccc23)CC2(CCCC(COC(=O)NCC3CCCCC3)O2)O1` (some centres undefined), the composite z-score came out at 0.855. Take `CC(C)=CCCC(C)=CCON=C1C[C@@H](O)[C@@H](O)[C@@H]2[C@@H]3C(=O)N(c4cccc(Oc5ccccc5)c4)C(=O)[C@@H]3CC[C@@H]12`: the composite z-score came to 0.574. As to `O=C1[C@H]2[C@H]3[C@H](O)[C@H](O)CC(=NOC[C@@H](O)COCc4ccco4)[C@H]3CC[C@H]2C(=O)N1c1ccc(F)cc1F`, the composite z-score was -0.529. Regarding `COc1ccc(O[C@@H]2[C@H](O)CO[C@H]2C=Cc2ccccc2)cc1`, the composite z-score is -0.267. With `COC(=O)[C@@H]1CC[C@H](C)[C@@H](c2ccc(C)cc2)N1C(=O)c1ccc(C=NO[C@@H]2O[C@H](COC(C)=O)[C@@H](OC(C)=O)[C@H](OC(C)=O)[C@H]2OC(C)=O)cc1`, the composite z-score came out at 0.92.

Turning to `CO[C@H]1COC(=O)[C@H](C)NC(=O)[C@@H](C)COC(=O)[C@H]2CCCN2C(=O)CC=C[C@H]1C`, the composite z-score was 0.736. The figure for `CC(C)=CCCC(C)=CCON=C1C[C@@H](O)[C@@H](O)[C@@H]2[C@@H]3C(=O)N(c4ccc(F)cc4F)C(=O)[C@@H]3CC[C@H]12` is 1.08. In the case of `COc1cc(O)c(C(=O)C=Cc2ccc3c(c2)OCO3)c(OC)c1` it was -0.0642; in that of `COc1ccc(O[C@H]2C=C[C@@H](c3ccccc3)O[C@@H]2CON=C2[C@H]3CCn4c(=O)n(-c5ccccc5)c(=O)n4[C@H]3[C@H](O)[C@@H]3O[C@H]23)cc1`, 0.584.
